71 molecules from ChEMBL document CHEMBL4513216, “Probing the Open Global Health Chemical Diversity Library for Multistage-Active Starting Points for Next-Generation Antimalarials” (ACS Infect Dis, 2020) can be followed below.

Among all 65,000 compounds or so, about 2,100 (3.2%) showed an effect of 50% or more. The median lay at about -52%. This is one part of a sample in which strong results are shown more often than they occur.

The experiment deals with Plasmodium falciparum. The experiment is described as follows: Screen against P. falciparum Asexual Blood Stage (ABS), at 5uM. The settings on record: tested at 5 uM. The class given is functional, Dd2.
In the case of `N#Cc1cccnc1OC1CCN(S(=O)(=O)c2c(F)cccc2F)CC1`, the INHIBITION was -88.3%.
`O=C(Cc1ccccc1)C1CCCN(Cc2cncn2C2CCCC2)C1` (stereo unspecified): the INHIBITION is 57.8%.
For the molecule `CC(C)(C)n1ncc(NCC(O)c2ccccc2)c(Cl)c1=O` (stereo unspecified), the INHIBITION was -162%.
As for `Cc1ccc(CN2CCOC3(COCCN(CCN(C)C)C3)C2)o1` (stereo unspecified), the INHIBITION is -69.1%.
With `CNC(=O)c1cnc(C=Cc2cc(OC)c(O)c(OC)c2)s1`, the INHIBITION is on record as -64.8%.
The same measure for `COCC1CC2(CCN(CC3CC3)CC2)CN1Cc1csc(C)n1` (stereo unspecified): 53.4%; for `CN(C)c1cc2c(nn1)CCN(C(=O)c1ccc(-n3cccn3)nc1)C2`: -129%; for `COc1ccc(CN2CCC3(CCN(c4cccnc4)C3=O)C2)cc1` (stereo unspecified): -23.2%.
The same measure for `CCn1cc(CN2CCN(Cc3cc(C)cc(C)c3)C(=O)C2)cc1C#N`: 68.4%; for `CC(=O)Nc1ccc(OCc2noc(C(=O)N3CCCCCC3)n2)cc1`: -83.9%.
To `OCC1CCN(Cc2cc3c(cc2Br)OCCO3)CC1` belongs -9.89%; to `CC1CCN(CCNC(=O)c2ccn(-c3ccccc3)n2)CC1`, 24%; to `COc1cccc(C(=O)C2CCCN(c3cc(C#N)ccn3)C2)c1` (stereo unspecified), -25.2%.
For the molecule `CC1=Nc2c(c(=O)[nH]n2C(C)C)C(c2ccc3nccnc3c2)S1` (stereo unspecified), the INHIBITION is -82.6%.
To `N#Cc1cn(C2CC2)c(=O)n(CC(O)c2ccc(F)cc2)c1=O` (stereo unspecified) belongs 44.7%.
`O=c1[nH]c(NC2CCCC2)nc2nccc(-c3cccs3)c12`: the INHIBITION is 56.6%.
To `CC(C(=O)NCc1ccco1)N1CCN(Cc2nccn2C)CC1` (stereo unspecified) belongs -35.6%; to `CCn1ccnc1CN1CCCN(C(=O)COC2CCCCC2)CC1`, -84.3%; to `O=C(NCCc1ccn(-c2ccccc2)n1)N1CCSCC1`, -122%.
Take `CC1(C)CC(N(Cc2cccnc2)Cc2cccnc2)CC(C)(C)N1`: the INHIBITION is -5.22%.
To `Cc1nc(CN2C[C@@H](NS(=O)(=O)N(C)C)[C@H](C(C)C)C2)cs1` belongs 19.1%; to `CCOCCN1CCN(CCOCC(F)(F)F)CC1`, -38.7%; to `CS(=O)(=O)Nc1ccn(Cc2ccc(Cl)cc2)n1`, -58.2%.
To `CN1CCN(C[C@@H]2CN(C3Cc4ccccc4C3)C[C@@H]2CO)CC1` belongs 51.4%.
`CN(C)CC1CSCCCN1C(=O)c1ccc(C(C)(C)C)cc1` (stereo unspecified): the INHIBITION is 2.97%.
The same measure for `Cc1ccc(C(=O)Nc2ccccc2F)n1C`: -184%; for `CN1C(Cn2cccn2)C[C@@H]2CN(C(=O)c3cccc(C#N)c3)CC[C@@H]21` (stereo partly specified): -95.8%; for `COCC(=O)N1C[C@H]2CN(Cc3cccc(F)c3)C(=O)[C@H]2C1`: -63.1%.
The same measure for `CCc1ccc(C(=O)N2CCC(Nc3ccc(C)nn3)CC2)o1`: -100%; for `COc1cccc(C(NCc2ccc(SC)cc2)c2nccn2C)c1` (stereo unspecified): 65.5%.
To `NC(=O)NCCC(=O)NCc1cccnc1N1CCc2ccccc2C1` belongs -73%; to `Cc1nc(CN2CCN(CCCc3nc4ccccc4o3)CC2)no1`, -77.4%.
With `Cc1ccc([C@]2(O)CC[C@H]3CN(Cc4cccc(F)c4F)C[C@H]32)nc1`, the INHIBITION is 45.8%.
Take `O=S(=O)(c1ccc(Cl)s1)N1CCN(Cc2nc(-c3ccco3)cs2)CC1`: the INHIBITION is reported as -66%.
The same measure for `COC(=O)c1cc(C(=O)N2CCCCCC2)n(-c2ccccc2)n1`: -126%; for `CC(=O)NCC(=O)Nc1cc(C)n(-c2ccc(Cl)cc2Cl)n1`: -97%.
Consider `N#Cc1cccnc1NCCc1cc(F)cc2c1OCOC2`, for which the INHIBITION was -127%.
To `COc1ccc(CCC2CCCCN2)cc1OC` (stereo unspecified) belongs -112%.
To `CCCS(=O)(=O)N1CCC2(CC1)CN(C(=O)N(C)C)c1ccccc12` belongs -7.36%.
In the case of `CC(C)(CNC(=O)C(C)(C)c1ccccc1F)C(N)=O`, the INHIBITION was -83%.
The same measure for `COCCN1CCOCC12CCN(c1nccs1)CC2`: -151%.
Turning to `Cc1ncc2c(n1)CN(Cc1nnc(Cc3ccccc3)o1)CC2`, the INHIBITION was -25%.
For the molecule `COc1ccc(Oc2nccc3occc23)cc1CN1CCCC1`, the INHIBITION came out at 61.8%.
Take `Cc1cccnc1C(Cc1ccsc1)NCc1cnc(N(C)C)nc1` (stereo unspecified): the INHIBITION worked out at 66.6%.
The same measure for `CSc1ccc(CNC(c2ccccc2)c2nccn2C)cc1` (stereo unspecified): -22.4%.
`CN1CCN(Cc2ccccc2CNC(=O)c2cc(Cl)ccc2F)CC1`: the INHIBITION is reported as 66.5%.
As to `Cc1cc(NCc2ccc(N3CCNC(=O)C3)cc2)nc(C)n1`, the INHIBITION is on record as -39.6%.
The same measure for `O=C(CO[C@@H]1CC[C@H]2[C@H]1OCCN2Cc1ccccn1)N1CCCC1`: -59.6%; for `Cn1nc(C2CCCNC2)c2c(C(=O)NC3CC3)cc(C3CC3)nc21` (stereo unspecified): -98.6%; for `Cc1cccnc1CN1CCN(C(=O)c2cnn(C(C)C)c2)CC1`: -15.2%.
The same measure for `Cc1nc(C(=O)N2CCOCC2)cc(N2CCC(C(N)=O)CC2)n1`: -45.2%.
As to `CCCS(=O)(=O)N1C[C@@H]2CN(Cc3cnn(C)c3)CCO[C@@H]2C1`, the INHIBITION is given as -67.3%.
Take `CC(C)Oc1ccc(C(=O)N2CCCCC2Cn2cccn2)cn1` (stereo unspecified): the INHIBITION turned out to be 64.8%.
To `O=C(Cc1ccco1)N1CCC2(CCOCC2COCC2CC2)CC1` (stereo unspecified) belongs -30.9%.
To `CN(CC1CC1)c1ccc2ccc(C(=O)NC3CCCCC3)cn12` belongs 54.6%.
The same measure for `Cc1nc(OCC(=O)N2CCCC2)cc(-n2cccn2)n1`: -111%; for `COc1ccccc1CN1CC[C@H]2[C@@H](C1)[C@H](c1ccsc1)CN2C(C)=O`: 29.5%; for `Cc1noc(C)c1CN1C[C@@H]2CCCO[C@@H]2[C@H](Nc2ccccn2)C1`: -37.5%.
On to `CCS(=O)(=O)N1CCCC2(COCCN(c3ccccn3)C2)C1` (stereo unspecified), for which the INHIBITION was -1.4%.
To `Cc1ccccc1CN1CCC2(COCc3cnc(N(C)C)nc32)C1` (stereo unspecified) belongs 54%; to `Cc1nnc(NC(=O)C(C)n2ncc(Br)c2C)s1` (stereo unspecified), -120%.
The same measure for `CNC(=O)c1cccc(CNC(C)c2ccc(F)cc2N(C)C)c1` (stereo unspecified): -107%; for `CN(C)CCn1ccnc1C1CCCN(c2cc(N)ncn2)C1` (stereo unspecified): -52.8%; for `COc1ccc(-c2nc(C)cc(SCC(N)=O)n2)cc1`: -104%.
Regarding `CNCCCNc1nc(C2CCCC2)nc2c1cnn2C`, the INHIBITION was -38.7%.
To `CCCN(CCOC)C(=O)c1cc(Cn2c(C)nc3ccccc32)[nH]n1` belongs -11.8%; to `CCn1cnnc1CNC(=O)NC(C)c1ccccn1` (stereo unspecified), -68.5%.
To `Cc1cnn(CC2CCCN2C(=O)Cc2cccs2)c1` (stereo unspecified) belongs -35.5%; to `Clc1ccc(CN(CCN2CCOCC2)Cc2cccnc2)c(Cl)c1`, 35.4%; to `O=C1NCCCC12CCN(Cc1ccc(-c3ccccc3)s1)C2` (stereo unspecified), -138%.
For the molecule `c1nn(C2CCCCC2)cc1-c1cncn1CCCN1CCCCC1`, the INHIBITION worked out at 62.1%.
